Screening results as filed in PubChem BioAssay.
This is a sample that favours compounds with a hit; in the whole collection about 6.1% have one here.
D1 antagonist: human D1 dopamine receptor antagonism; P21728; HEK293 TREx D1 cells, calcium flux, dopamine EC80; stronger effect = lower value; activity change, negative = inhibition, % at 10 µM; 360,000 compounds, 3.2% hits; in the data active = activity change below about -30%; note: % is set by controls: 0 for no effect and ±100 for the full control effect
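Kinetic fluorescence of a calcium dye serves as the read-out. D1-expressing Hek293 Trex cells, induced overnight at 30 C, are exposed to compound for 180 s before an EC80 dopamine addition, then read 180 s further.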
D1 agonist: activates the human D1 dopamine receptor; P21728; HEK293 T-REx D1 cells, calcium flux, agonist mode; activation, % at 2 µM; 360,000 compounds, 1% hits; AID 504660; in the data active = activation above about 30%; note: 0% is about no effect
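Inducible HEK293 T-REx D1 cells, force-coupled to calcium signalling, were plated at 4000 cells/well with tetracycline and held overnight at 30 C. After no-wash calcium dye loading, compound-evoked calcium rise over 180 s flagged agonists.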
DRD3 agonist: D3 dopamine receptor (human) agonism; AID 652048; D3R DiscoveRx beta-arrestin cells, luminescence, 90 min; 410,000 compounds, 0.58% hits; max activation, %; P35462; in the data active = max activation above about 30%; note: 0% is about no effect
Target sequence (P35462 whole entry, looked up): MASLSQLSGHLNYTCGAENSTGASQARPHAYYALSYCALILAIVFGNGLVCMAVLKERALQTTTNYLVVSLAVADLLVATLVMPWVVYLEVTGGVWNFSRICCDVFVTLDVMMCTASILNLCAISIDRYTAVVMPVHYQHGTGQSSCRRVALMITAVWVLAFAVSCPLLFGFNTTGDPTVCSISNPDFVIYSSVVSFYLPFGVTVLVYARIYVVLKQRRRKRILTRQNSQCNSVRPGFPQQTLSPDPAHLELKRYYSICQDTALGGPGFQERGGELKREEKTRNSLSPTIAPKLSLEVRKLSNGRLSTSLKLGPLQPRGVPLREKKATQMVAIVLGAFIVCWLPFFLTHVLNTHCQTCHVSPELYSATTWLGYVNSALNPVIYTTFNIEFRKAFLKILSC
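Cells at 1500/well, incubated overnight, then treated with pinned compounds (dopamine as control) for 90 min at 37 degrees C. DiscoveRx reagent added for 30 - 60 minutes at room temperature; luminescence read.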
D1 potentiator: potentiators of human D1 dopamine receptor. HEK293 TREx D1 cells, calcium flux, dopamine EC20 potentiation. 360,000 compounds, 0.036% hits. potentiation, % at 10 µM. AID 504651. P21728; in the data active = potentiation above about 30%; note: 0% is about no effect
DRD3 antagonist: blocks the human D3 dopamine receptor; max response, negative = inhibition, %; D3R cells, DiscoveRx beta-arrestin luminescence, antagonist mode; stronger effect = lower value; 360,000 compounds, 2.5% hits; P35462; in the data active = max response below about -50%; note: % is set by controls: 0 for no effect and ±100 for the full control effect
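Cells expressing the human receptor were seeded at 1500 cells/well, incubated overnight at 37 degrees C in 5% CO2, then exposed to library compounds with dopamine controls for 90 minutes at 37 degrees C before luminescent detection.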
Starred values were filed as active, the others as inactive.

For CCOC(=O)C1=C(O)/C(=C\c2cc(C)n(-c3ccc(F)cc3)c2C)N=C1C the results were D1 antagonist -32*, D1 agonist 6, DRD3 agonist -8, D1 potentiator -2 and DRD3 antagonist -24.
Cc1ccc(NC(=O)C2CCCN(c3ncnc4c3nc3n4CCCCC3)C2)c(Br)c1 (stereo unspecified) was read as D1 antagonist 0, D1 agonist -1, DRD3 agonist -7 and D1 potentiator 0.
Screening COCCn1c(SCC(=O)Nc2ccc(Br)cc2)nc2c([nH]c3ccccc32)c1=O returned D1 antagonist -2, D1 agonist 2, DRD3 agonist 5 and D1 potentiator 2.
S=C(NCc1ccc(Cl)cc1)Nc1ccccc1 was read as D1 antagonist 2, D1 agonist 22, DRD3 agonist -1, D1 potentiator -10 and DRD3 antagonist 4.
For CC(C)Cn1cc(NC(=O)N2CCN(c3cccc(Cl)c3)CC2)c2ccccc2c1=O the results were D1 antagonist -12, D1 agonist -1, DRD3 agonist -3 and D1 potentiator 1.
For CCCc1ccc(C(C)NC(=S)NCc2ccc(F)cc2)cc1 (stereo unspecified) the results were D1 antagonist -1, D1 agonist 80*, DRD3 agonist 6, D1 potentiator -5 and DRD3 antagonist -12.
Cc1ccc(NC(=O)C2CCN(S(=O)(=O)c3ccc4c(c3)CCCN4C(=O)C3CCC3)CC2)cc1 was read as D1 antagonist -48*, D1 agonist 1, DRD3 agonist 0 and D1 potentiator -7.
`O=C(NCc1ccccc1C(F)(F)F)c1cccc2c1C(=O)c1ccc(N3CCCCC3)cc1S2(=O)=O` gave DRD3 agonist 33* and DRD3 antagonist 56.
`CCC1Nc2ncnc(N3CCc4ccccc4C3)c2N(Cc2ccc(Br)cc2)C1=O` (stereo unspecified) gave DRD3 agonist -23 and DRD3 antagonist -84*.
Screening Cc1cc(Nc2cccc(Cl)c2C)n2nc(Cc3ccccc3)nc2n1 returned D1 antagonist 2, D1 agonist 3, DRD3 agonist 6 and D1 potentiator 0.
For O=C(O)C1CCCCC1C(=O)NCc1ccccn1 (stereo unspecified) the results were D1 antagonist 17, D1 agonist 2, DRD3 agonist 1, D1 potentiator -11 and DRD3 antagonist -5.
For Cc1ccc2oc(=O)n(Cc3ccc(OC(C)C)cc3)c2c1 the results were D1 antagonist 2, D1 agonist 4, DRD3 agonist -6, D1 potentiator -1 and DRD3 antagonist 0.
For Cc1c(C(=O)Nc2cccc(F)c2)sc2nc(-c3cc4ccccc4oc3=O)[nH]c(=O)c12 the results were D1 antagonist -36*, D1 agonist -1, DRD3 agonist -24 and D1 potentiator 4.
Screening CCN1CCN(c2ccc(S(=O)(=O)N3CCCCC3)cc2NC(=O)c2ccccc2)CC1 returned D1 antagonist 15, D1 agonist 2, DRD3 agonist 0, D1 potentiator 7 and DRD3 antagonist -8.
O=C(NCCCN1CCCC1=O)C(=O)Nc1cccc(F)c1 was read as D1 antagonist -44*, D1 agonist 7, DRD3 agonist -4, D1 potentiator -6 and DRD3 antagonist 9.
CNS(=O)(=O)c1cccc(C(=O)OCC(=O)c2c(N)n(C)c(=O)n(C)c2=O)c1 was read as D1 antagonist -32*, D1 agonist 4, DRD3 agonist -2, D1 potentiator 0 and DRD3 antagonist -10.
Screening O=C(CN1CCN(Cc2ccccc2)CC1)Nc1ccc2c(c1)CCC2 returned D1 antagonist -7, D1 agonist 5, DRD3 agonist -16, D1 potentiator 10 and DRD3 antagonist -20.
Screening O=C(c1ccccc1)N1N=C(c2ccccc2)CC1c1cccs1 (stereo unspecified) returned D1 antagonist -67*, D1 agonist 4, DRD3 agonist 6, D1 potentiator -9 and DRD3 antagonist 2.
Screening Cn1c(=O)oc2cc(S(=O)(=O)Nc3cccc([N+](=O)[O-])c3)ccc21 returned D1 antagonist -7, D1 agonist 4, DRD3 agonist -28, D1 potentiator -6 and DRD3 antagonist -88*.
Screening Cc1cc(C)c2c(-n3cccc3)c(C(=O)NCCc3ccccc3)sc2n1 returned D1 antagonist -1, D1 agonist 10, DRD3 agonist 16 and D1 potentiator -2.
Screening CC1CCCC(NCC(O)COC(c2ccc(F)cc2)c2ccc(F)cc2)C1C (stereo unspecified) returned D1 antagonist 17, D1 agonist 63*, DRD3 agonist -14, D1 potentiator -8 and DRD3 antagonist -9.
Screening Cc1cccc(N2CCN(c3ccc4cc(S(=O)(=O)N5CCC(C)CC5)ccc4n3)CC2)c1C returned D1 antagonist 0, D1 agonist 3, DRD3 agonist 1 and D1 potentiator 2.
`COc1ccc(NC(=O)c2ccc(NC(=O)CN3CCN(c4ccccc4O)CC3)cc2)cc1` gave DRD3 agonist -2 and DRD3 antagonist -14.
Screening COc1ccc(S(=O)(=O)N(C)c2ccc(C(=O)Nc3cccnc3)cc2)cc1 returned D1 antagonist -33*, D1 agonist 3, DRD3 agonist 3, D1 potentiator -2 and DRD3 antagonist 5.
Screening Cc1ccc(C(CC(=O)Nc2cc(C)cc(C)c2)N2Cc3ccccc3C2=O)cc1 (stereo unspecified) returned D1 antagonist -3, D1 agonist 3, DRD3 agonist -7 and D1 potentiator -3.
Cc1cc(C)cc(-n2cnc3cc(C(=O)NCCc4ccccc4)ccc32)c1 was read as D1 antagonist 3, D1 agonist 2, DRD3 agonist -13 and D1 potentiator -2.
Cc1cccn2c(=O)cc(CSc3nnc(NC(=O)COc4ccccc4)s3)nc12 was read as D1 antagonist -2, D1 agonist 1, DRD3 agonist -3 and D1 potentiator -4.
Screening CCc1ccc(NC(=O)C2CCCN(S(=O)(=O)c3c(C)noc3/C=C/N(C)C)C2)cc1 (stereo unspecified) returned D1 antagonist -15, D1 agonist 0, DRD3 agonist 1 and D1 potentiator -2.
Screening COc1cccc2sc(N3CCN(C(=O)c4ccc([N+](=O)[O-])o4)CC3)nc12 returned D1 antagonist 5, D1 agonist 2, DRD3 agonist -8, D1 potentiator 1 and DRD3 antagonist -11.
N#C/C(=C\c1ccc(Cl)cc1)C(=O)NCC1CCCO1 (stereo unspecified) was read as D1 antagonist 10, D1 agonist 1, DRD3 agonist 10 and D1 potentiator 5.
Screening O=C(Nc1ccc(S(=O)(=O)Nc2nccs2)cc1)c1cc(-c2ccccc2Cl)nc2ccccc12 returned D1 antagonist 25, D1 agonist 6, DRD3 agonist 2, D1 potentiator 1 and DRD3 antagonist -85*.
For Cc1cc(NC(=O)CCC(=O)N(CCC(C)C)C(C(=O)NCC2CCCO2)c2ccccc2C)no1 (stereo unspecified) the results were D1 antagonist 4, D1 agonist 1, DRD3 agonist 41*, D1 potentiator -2 and DRD3 antagonist -1.
